# Screening data from PubChem.
# Tb PYK inh = qHTS of Trypanosoma Brucei Inhibitors; pyruvate kinase (Trypanosoma brucei), Q57TT1; TbPYK enzyme, Kinase-Glo Plus ATP luminescence, 45 min; Potency, µM (doses to about 76.8 µM), for the others: top-dose activity, negative = inhibition, usual class: inhibitors; 410,000 tested, 0.12% active; AID 624173, 2012; further: potency means the concentration at half of the fitted maximal effect; on the % scale 0 is the no-effect control and ±100 the full control effect; nearly all actives have a fitted effect of over 50% in size
#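 Enzyme and substrate buffer are dispensed first and compound is pin-transferred. ADP at 130 uM final then starts the reaction, which runs 45 min at room temperature. Detection reagent is added for 10 min before luminescence is imaged.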
# Sm TGR inh = qHTS Assay for the Inhibitors of Schistosoma Mansoni Peroxiredoxins | Schistosoma mansoni thioredoxin glutathione reductase (TGR), Q962Y6 | purified TGR, DTNB reduction, TNB absorbance 405 nm | Potency, µM (titrated, usually from 114 µM), for the others: at the top dose activity change, negative = inhibition, actives largely listed as inhibitors | 360,000 tested, 3% active; further: potency means the concentration at half of the fitted maximal effect; on the % scale 0 is the no-effect control and ±100 the full control effect; nearly all actives have a fitted effect of over 60% in size
#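 First, TGR (20 nM dispensed) and NADPH were mixed with compound. Second, a 15 min room-temperature incubation followed. Third, further NADPH and then DTNB were added to start the reaction. Finally, TNB absorbance was monitored kinetically.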
# Shiga inhibitor = A qHTS for Small Molecule Inhibitors of Shiga Toxin; AID 2315, 2010; 290,000 tested, 9.2% active; Vero cells, Shiga toxin protein synthesis inhibition reporter; inhibition, % at 38.7 µM; in the data active means inhibition mostly above about 28%, no sharp cut-off; inactive means mostly below about 43%; further: 0% is about no effect
# Giardia FBPA inh = qHTS Assay for Inhibitors of Fructose-1,6-bisphosphate Aldolase from Giardia Lamblia; A8B2U2; purified Giardia FBPA; Potency, µM (titrated, usually from 59.6 µM), for the others: at the top dose activity, negative = inhibition, hits mostly inhibitors; 290,000 tested, 0.71% active; AID 2451, 2010; further: potency means the concentration at half of the fitted maximal effect; on the % scale 0 is the no-effect control and ±100 the full control effect; nearly all actives have a fitted effect of over 55% in size
# Target sequence (A8B2U2 whole entry, looked up): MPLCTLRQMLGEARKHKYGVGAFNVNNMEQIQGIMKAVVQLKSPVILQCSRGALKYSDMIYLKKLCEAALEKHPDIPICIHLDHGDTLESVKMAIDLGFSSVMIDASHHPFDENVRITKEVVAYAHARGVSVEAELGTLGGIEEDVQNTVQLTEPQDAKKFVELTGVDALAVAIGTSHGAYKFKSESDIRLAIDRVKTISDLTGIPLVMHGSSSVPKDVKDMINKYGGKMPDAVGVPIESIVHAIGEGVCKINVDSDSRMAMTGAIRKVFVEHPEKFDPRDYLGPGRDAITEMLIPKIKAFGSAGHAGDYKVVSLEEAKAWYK
#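 40 nM FBPA preincubated 10 min at RT with compound (up to 57.5 uM final), then substrate plus GAPDH/TPI/NAD/arsenate coupling and diaphorase/resazurin added. Fluorescence read after 20 min at RT, 525/598 nm.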
# CHX counter = Cycloheximide Counterscreen for Small Molecule Inhibitors of Shiga Toxin; 300,000 tested, 12% active; cell reporter, cycloheximide protein synthesis inhibition counterscreen; max response, %; in the data active means max response mostly above about 13%, no sharp cut-off; inactive means mostly below about 14%; further: read at 38.3 µM for the half of the compounds with a filed dose; 0% is about no effect
# LmPK inh = qHTS Assay for Inhibitors of Leishmania Mexicana Pyruvate Kinase (LmPK); purified LmPK, Kinase-Glo ATP luminescence, 1 h; Q27686; 290,000 tested, 0.37% active; AID 1721, 2009; Potency, µM (highest dose often 57.5 µM), for the others: at the highest dose activity change, negative = inhibition, hits mostly inhibitors; further: potency means the concentration at half of the fitted maximal effect; on the % scale 0 is the no-effect control and ±100 the full control effect
#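 0.1 nM LmPK, 0.5 mM PEP, 0.1 mM ADP; 50 mM imidazole pH 7.2, 7 mM MgCl2, 50 mM KCl; 1 h RT. Kinase-Glo luminescence readout, normalized to no-enzyme (full inhibition) and uninhibited wells.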
# The depositor's hits bear a star; ? = inconclusive; . = no result shown; + = active, no number; [ ] = dose if it differs, or a comment. This is one part of a sample in which hits are shown more often than they occur. Unless noted, the call rests on the fitted dose curve; in most records, active means well fitted curve in the direction sought with a large enough effect; inconclusive means small, poorly fitted or top-dose-only effect, or another doubt; inactive means no such curve, though single readings can be large; an effect the other way counts as inactive or inconclusive.
SMILES,Tb PYK inh,Sm TGR inh,Shiga inhibitor,Giardia FBPA inh,CHX counter,LmPK inh
Cc1ccc(NC(=O)Cn2c(=O)n(CCCS(=O)(=O)C3CCCCC3)c(=O)c3ccccc32)cc1F,11.7%,3.0%,.,.,.,.
O=C1S/C(=C\c2ccc(N3CCOCC3)o2)C(=O)N1c1ccccc1,28.2µM*,?,153.3*,?,30.6*,2.7%
CCOC(=O)c1c(C)n(C)c2cc(CN(C)C)c(O)c(S(=O)(=O)c3ccccc3)c12,18.6%,10.0%,36.4,0.7%,23.5*,0.4%
O=C(COC(=O)C1COc2ccccc2O1)Nc1ccccc1OC(F)F (centres undefined),-4.0%,.,.,.,.,.
Cc1cc2c(nc1C)CCCN2C[C@H](C)O/N=C\[C@@H](C)[C@H](OCc1ccccc1)C(C)C,.,.,.,4.6%[12.9 µM],.,.
c1ccc(-c2ccc(-c3ccccn3)nn2)nc1,.,0.0%,16.3,?,11.0,14.1µM*
COC1C=CO[C@@]2(C)Oc3c(C)c(O)c4c(O)c(c5c(nc6cc(C)ccn65)c4c3C2=O)NC(=O)/C(C)=C\C=CC(C)C(O)[C@@H](C)C(O)C(C)[C@@H](OC(C)=O)C1C (some centres undefined),-6.8%,.,.,-21.6%,.,.
COc1cc2ccccc2cc1C(=O)Nc1nccs1,4.3%,-3.8%,49.3*,13.1%,27.5*,-3.1%
CCC(=O)N1c2ccc(S(=O)(=O)NC3CCCCC3)cc2CC1C (centres undefined),8.4%,2.3%,13.4,0.3%,30.6*,2.4%
CCOC(=O)c1c(C)[nH]c(C(=O)N/N=C/c2cccc(OC)c2)c1C,-1.9%,3.7%,+,7.3%,14.8*,7.8%
O=C1NC(=O)N(c2ccc(F)cc2)C(=O)/C1=C/c1ccsc1,?,-28.6%,-2.1,-9.0%,-1.3,2.5%
CSc1ccc(N=Nc2c(C)[nH]n(C)c2=O)cc1,-0.9%,-0.2%,67.5*,-29.2%,46.1*,-23.6%
CCOc1ncnc2c1sc1nc3c(cc12)COC(C)(C)C3,-2.0%,.,.,.,.,.
CC(C)(C)c1ccc(OCC(=O)NCc2ccco2)c(Br)c1,-0.2%,10µM*,57.7,-0.9%,29.5*,-10.8%
COc1ccc(O[C@H]2C=C[C@@H](c3ccccc3)O[C@H]2COC(=O)CC/C(C)=N/O[C@@H]2O[C@H](COC(C)=O)[C@H](OC(C)=O)[C@H](OC(C)=O)[C@H]2OC(C)=O)cc1,.,.,.,0.4%[12.9 µM],.,.
Cc1ccc(-n2nc(C)c(/C=N/NC(=O)c3cccnc3)c2Cl)cc1,5.9%,3.1%,12.8,1.5%,-1.7,0.7%
COc1ccccc1CCNC(=O)CCSc1nc(-c2ccco2)cc(C(F)(F)F)n1,-1.8%,?,-5.3,1.4%,1.0,5.2%
O=C(NC1=NCCS1)C1COc2ccccc2O1 (centres undefined),-19.9%,-1.2%,-23.9,4.1%,-7.7,15.8µM*
O=C(Nc1ccc2c(c1)OCO2)C1CC(=O)N(c2ccccc2)C1 (centres undefined),1.8%,-9.4%,-5.3,1.3%,-1.3,-1.8%
CCn1nc(C)cc1C(=O)Sc1ccc(Cl)cc1Cl,-11.9%,3.55µM*,-3.7,2.6%,-0.7,-1.0%
Cc1ccc(C(=O)NCCC(=O)N2CCCC2)cc1,0.9%,-18.0%,40.9*,-5.3%,37.5*,-3.1%
COc1cccc(CNC(=O)Cn2c(=O)nc(-c3ccccc3F)c3cc(Cl)ccc32)c1,-2.1%,-4.3%,.,.,.,.
CCCn1nc(NC(=O)c2ccco2)c2cc3ccccc3nc21,2.1%,44.7µM*,19.4,-6.8%,3.5,0.2%
CC(=O)Nc1ccc(OC(=O)c2ccccc2N)cc1,0.0%,2.5%,-52.7,-0.1%,19.2*,-2.5%
O=C(Nc1ccc2snnc2c1)N1CCN(c2ccccc2)CC1,0.3%,-0.5%,-0.2,-3.6%,1.9,0.6%
SMILES,Tb PYK inh,Sm TGR inh,Shiga inhibitor,Giardia FBPA inh,CHX counter,LmPK inh
COC(=O)c1ccc(NC(=O)C(=O)NCCc2csc3nc(-c4ccccc4F)nn23)cc1,0.5%,5.0%,.,.,.,.
COC1CC(O[C@H]2/C(C)=C/CC3CC(C[C@]4(CCC(C)C(C5CCCCC5)O4)O3)OC(=O)[C@H]3C=C(C)/C(=N/O)C4OC/C(=C\C=C\[C@@H]2C)[C@@]43O)OC(C)C1O (some centres undefined),-1.7%,.,.,6.7%,.,.
CC1(c2nc3ccccc3cc2C#N)OCCO1,0.3%,.,.,.,.,.
Cc1ccc(N2CC(C(=O)Nc3ccc4c(c3)OCCO4)CC2=O)cc1 (centres undefined),0.0%,-6.5%,43.8*,-3.3%,19.9*,-0.9%
COc1cccc(NC(=O)C(=O)N/N=C(\C)CC(=O)Nc2ccc(NC(C)=O)cc2)c1,1.0%,-32.7%,84.5*,3.8%,32.1*,-4.8%
O=C(Nc1nc2c(Cl)cccc2s1)C1CC1,-1.0%,-13.6%,27.2,-2.4%,15.0,5.4%
COc1ccc(C2C=C(C)Nc3nc4ccccc4n32)cc1 (centres undefined),5.5%,-29.1%,110.9*,2.4%,42.9*,-2.0%
O=NN(CCCl)C(=O)NC1CCCCC1,-6.7%,.,.,.,.,.
CCc1ccc2nc(N3CCN(C(=O)c4ccccc4)CC3)sc2c1,-6.0%,-4.0%,.,.,.,.
C=CCn1c(N)c(C(=O)Nc2ccccc2OC)sc1=S,-16.8%,-20.4%,-10.1,-4.5%,-2.6,2.2%
COc1ccccc1NC(=O)c1oc2ccccc2c1NC(=O)c1ccc(S(=O)(=O)N(C)C)cc1,5.7%,2.9%,.,.,.,.
O=C(Nc1ccccc1)c1ccc(NCCc2ccccc2)c([N+](=O)[O-])c1,-9.4%,2.3%,-10.1,-1.2%,-2.2,-4.8%
CCCn1c(N/N=C\C=C\c2ccccc2)nc2c1c(=O)[nH]c(=O)n2C,3.5%,?,19.8,-6.6%,21.1,0.5%
CN(C)C(=C(C#N)C#N)N1CCN(c2ccc(Cl)cc2)CC1,-5.2%,.,-9.5,4.4%,-3.9,0.8%
O=C(CSc1ccccc1)Nc1ccc(N2CCN(c3ccccc3)CC2)c(F)c1,-2.6%,2.7%,-17.1,2.9%,-5.1,3.4%
Cc1c(NC(=O)C(C)(C)Oc2ccc(Cl)cc2)cccc1-c1nc2ncccc2o1,-1.0%,-1.4%,.,.,.,.
COc1cc2ccccc2cc1C(=O)Nc1ccc(C)cc1,0.0%,3.7%,74.9,16.3%,25.8*,0.8%
CC(C)(C)NC(=O)CN(C(=O)c1snc(C(=O)NC2CCCCC2)c1N)c1ccc(F)cc1,-6.3%,1.1%,-18.9,-0.9%,-4.3,2.2%
Nc1cccc2c1C(=O)N(CCOc1ccccc1F)C2=O,2.7%,-1.5%,45.6*,-2.3%,19.0*,-5.4%
COc1ccc(NS(=O)(=O)c2cc3c4c(c2)CCN4C(=O)CC3)cc1OC,0.0%,-2.1%,.,.,.,.
O=C(c1c(F)cccc1F)N1CCCC(c2nc(-c3cccs3)no2)C1 (centres undefined),0.0%,-1.7%,131.3*,-0.3%,25.4,5.1%
COC(=O)c1c(C)oc2ccc(N(C(=O)Oc3ccccc3)S(=O)(=O)c3ccc(C(C)(C)C)cc3)cc12,2.4%,-1.3%,.,.,.,.
